Molecules are shown by their SMILES. Hit rate of the full screen: of about 2,100 compounds, about 1,100 (52%) were called active. Not shown: some 27% with an inconclusive outcome. So high a share suggests a set chosen from earlier hits. The list shows a part of the results. Values without a mark were called inactive. The call rests on the fitted dose curve; in most records, active means well fitted inhibition curve with a large enough effect; inconclusive means small, poorly fitted or top-dose-only effect; inactive means no such curve, though single readings can be large or run the other way.

These results are taken from PubChem BioAssay AID651813 (National Center for Advancing Translational Sciences (NCATS), 2012).
Potency means the concentration at half of the fitted maximal effect.

Sequence of DNA dC->dU-editing enzyme APOBEC-3G (Homo sapiens) (Q9HC16 whole entry, looked up): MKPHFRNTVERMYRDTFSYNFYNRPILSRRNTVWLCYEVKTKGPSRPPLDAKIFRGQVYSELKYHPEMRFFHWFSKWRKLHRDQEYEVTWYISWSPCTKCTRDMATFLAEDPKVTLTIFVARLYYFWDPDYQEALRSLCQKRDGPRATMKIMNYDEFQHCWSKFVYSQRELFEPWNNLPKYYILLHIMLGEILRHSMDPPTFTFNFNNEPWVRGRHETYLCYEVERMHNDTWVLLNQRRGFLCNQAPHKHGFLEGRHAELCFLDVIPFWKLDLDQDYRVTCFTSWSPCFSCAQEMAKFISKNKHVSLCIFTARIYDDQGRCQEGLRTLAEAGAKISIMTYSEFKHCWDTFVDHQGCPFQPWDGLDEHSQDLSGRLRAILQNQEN

The test has as its target DNA dC->dU-editing enzyme APOBEC-3G (Homo sapiens) (UniProt Q9HC16). The test is described as follows: qHTS for inhibitors of Vif-A3G interactions: Cherry picks counterscreen.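 Further: hits raise yellow fluorescence by blocking Vif-driven A3G-eYFP degradation; nearly all actives have a fitted effect of over 70% in size.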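 On max response: max response given as percent of control signal.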 As to conditions: HeLa A3G-eYFP + Vif (tagged APOBEC3G with the HIV-1 protein that degrades it), eYFP fluorescence, 24 h. From the text:
The recent discovery and characterization of host restriction factors, which provide a potent defense to invading retroviruses, has provided new targets for antiviral drug development. APOBEC3G (A3G) and APOBEC3F (A3F) are potent cytidine deaminases that block HIV-1 replication; HIV-1 expresses the Vif protein, which counteracts A3G and A3F by binding to them and inducing their proteasomal degradation. The Vif-A3G and Vif-A3F interactions provide two potential targets for development of small molecules which can interfere with the ability of Vif to degrade A3G or A3F. […] To identify inhibitors that can interfere with Vif mediated degradation of A3G and A3F, we have developed Hela cell lines that stably express A3G or A3F tagged with eYFP at the C-terminal end (A3G-eYFP or A3F-eYFP, respectively) and Vif. In the absence of an inhibitor, Vif induces degradation of A3G-eYFP and A3F-eYFP, and the cells are not fluorescent. In the presence of an inhibitor, it is expected that Vif will be unable to degrade A3G-eYFP and/or A3F-eYFP, resulting in an increase in yellow fluorescence. In this counterscreen assay, Vif A3G was screened against the cherry picks ordered from the MLSMR. NIH Chemical Genomics Center [NCGC] NIH Molecular Libraries Probe Centers Network [MLPCN] MLPCN Grant: MH093245 Assay Submitter (PI): Vinay Pathak, National Cancer Institute
A3G-Vif cells were harvested from T225 flask and resuspended in phenol free OPTI-MEM medium with 5% FBS. Then 5 uL of 140,000 cells/mL resuspended cells was dispensed into each well of low base Aurora COC 1,536-well plates (black walled, clear bottom) using a Multidrop Combi dispenser. After overnight culture at 37 deg C with 5% CO2, a total of 23 nL of compounds at 5 selected concentrations from the NPC or positive control (2 mM stock of MG132) in DMSO was transferred to each well of the assay plate using a pintool (Kalypsys, San Diego, CA), and the plates were further incubated at 37 deg C with 5% CO2 for 24 hours. After that, the plates were measured on Acumen Explorer (TTP Lab Tech). The fluorescence was detected by 488 nm/Ex and […].
(qHTS replaces the single test concentration by a dilution series.)
For `CCN(CC)c1ccc(C=C2C(=O)N(C)C(=S)N(C)C2=O)o1`, the Potency is 6.27 µM (active). Still for that read-out and setting: next, `Cc1cccc(-n2c(/C=C/c3c(C)[nH]c4ccccc34)nc3ccccc3c2=O)c1`: 18.4 µM (active). Turning to `CC(=O)OC1C2(CC3N4C(=O)C5(CO)SSC4(CC31O)C(=O)N5C)OC(C)C(C)(C)C2=O` (configuration not stated), the Potency is 12.5 µM (active).

For `N#CC1=C(N)Oc2c(c(=O)sc3ccccc23)C1c1cccnc1` (configuration not stated), the Potency was 5.59 µM (active).

As to `COc1ccc(-c2ccc(OC)c(OC)c2OC)cc1`, the Potency is 3.96 µM (active).

For the compound `O=c1[nH]c(CN2CC=C(c3ccccc3)CC2)nc2scc(-c3ccccc3)c12`, the Potency was 8.2 µM (active). Regarding `Nc1ccc2c3c(cccc13)-c1ccccc1-2`, the Potency is 2.31 µM (active). For `CCN(CC)c1ccc(/C=C2\C(=O)NC(=S)N(c3ccc(OC)cc3OC)C2=O)o1`, the Potency is 18.4 µM (active). On to `Cc1cccc(-n2c(O)c(/C=C/C=Nc3ccccc3)c(=O)[nH]c2=O)c1`, for which the max response was 59.1%. For the compound `CCS(=O)(=O)N1N=C(c2cccc(NS(C)(=O)=O)c2)CC1c1ccccc1` (configuration not stated), the Potency was 20.6 µM (active). Regarding `CN1C(=O)C(=Cc2ccc(N3CCCCC3)o2)C(=O)N(C)C1=S`, the Potency was 2.91 µM (active).

On to `COc1ccc(-n2cnc3cc(C(=O)N4CCC5(CC4)OCCO5)ccc32)cc1`, for which the Potency was 9.94 µM (active). Still for that read-out and setting: the same measure for `CN1C(=O)C(=Cc2ccc(N3CCOCC3)o2)C(=O)N(C)C1=S`: 20.6 µM (active); for `CN(C)c1ccc(C(=O)c2ccc(N(C)C)cc2)cc1`: 1.58 µM (active); for `Cc1cccc(-n2c(/C=C/c3ccc([N+](=O)[O-])o3)nc3ccccc3c2=O)c1`: 5.17 µM (active). Same read-out and setting: next, `COc1cc2c(cc1O)[C@@H]1Cc3ccc(OC)c(O)c3CN1CC2`: 12.5 µM (active).

Turning to `CC(C)c1ccc(N2C(=O)NC(=O)/C(=C/C=C/c3ccco3)C2=O)cc1`, the Potency is 14 µM (active). `COc1cc(C2C(C#N)=C(N)Oc3cc(O)ccc32)cc(OC)c1OC` (configuration not stated): the Potency is 1.77 µM (active). For the compound `O=Cc1c(C(=O)O)n(Cc2ccc(Cl)cc2)c2ccccc12`, the Potency is 3.66 µM (active). For `O=c1c2ccccc2nc(/C=C/c2ccc([N+](=O)[O-])o2)n1-c1ccc(O)cc1`, the Potency is 8.86 µM (active). Consider `Cc1cc(N2CCCC2)ccc1C=C(C#N)C#N`, for which the Potency was 11.6 µM (active). Take `CN1/C(=C\C=C2C(=O)NC(=O)NC2=O)C(C)(C)c2ccccc21`: the Potency is 2.91 µM (active). `CC(=O)O[C@@]12CO[C@@H]1C[C@H](OC1OCC(O)C(O)C1O)[C@@]1(C)C(=O)[C@H](O)C3=C(C)[C@@H](OC(=O)[C@H](O)[C@@H](NC(=O)c4ccccc4)c4ccccc4)C[C@@](O)([C@@H](OC(=O)c4ccccc4)C12)C3(C)C` (some centres not stated): the Potency is 1.25 µM (active). Turning to `O=c1nc(/C=C/c2ccc(Cl)cc2Cl)cc(C(F)(F)F)[nH]1`, the Potency was 17.7 µM (active). Turning to `COc1ccc(-n2c(/C=C/c3ccc(O)c(OC)c3)nc3ccccc3c2=O)cc1`, the Potency is 23.1 µM (active). As to `CCN(CC)c1ccc(N=Cc2c(O)n(Cc3ccccc3)c(=O)[nH]c2=O)cc1`, the Potency is 13 µM (active). The same measure, in the same setting: the same measure for `CCN(CC)c1ccc(/C=C2\C(=O)NC(=S)N(C)C2=O)o1`: 14 µM (active). Turning to `Cc1ccccc1-n1c(O)c(/C=C/C=Nc2ccccc2)c(=O)[nH]c1=O`, the max response is 55.1%. As for `CCCCNC(=O)/C(C#N)=c1\s/c(=C\c2ccccc2OC(F)F)c(=O)n1CCCOC`, the Potency was 18.4 µM (active). Still for that read-out and setting: next, `CN1C(=O)/C(=C\c2ccc(N3CCCCC3)o2)C(=O)NC1=S`: 17.7 µM (active); `O=C1NC(=S)SC1=Cc1ccc(N(CCCl)CCCl)cc1`: 15.8 µM (active); `Cc1ccccc1-n1c(/C=C/c2ccc(N(C)C)cc2)nc2ccccc2c1=O`: 1.46 µM (active). Same read-out and setting: next, `O=C1NC(=O)N(c2ccc3c(c2)OCO3)C(=O)/C1=C/c1ccc(N2CCCCC2)o1`: 23.1 µM (active); `CC1=CC(=Cc2sc3ccccc3[n+]2C)C=C(C)O1`: 20.6 µM (active); `Cc1c(Cl)cccc1NC(=O)c1oc2ccc(S(=O)(=O)N3CCC4(CC3)OCCO4)cc2c1C`: 7.31 µM (active). Still for that read-out and setting: next, `Cc1ccc(CNC(=O)c2ccccc2NC(=O)c2nsc3ccccc23)cc1`: 23.1 µM (active); `CN1C(=O)/C(=C/c2ccc(N3CCCCCC3)o2)C(=O)NC1=S`: 15.8 µM (active); `NC(=Nc1ccccc1)NN=Cc1c[nH]c2ccccc12`: 2.23 µM (active). Consider `CN1C(=O)C(=Cc2ccc(N3CCOCC3)o2)C(=O)N(C)C1=O`, for which the Potency was 23.1 µM (active). For `CC(=O)Nc1cccc(-c2ccnc3c2CC(C(=O)NCc2ccco2)O3)c1` (configuration not stated), the Potency was 6.27 µM (active). `Cc1cccc(CN2CCCC(C(=O)c3cccc(OC(C)C)c3)C2)n1` (configuration not stated): the max response was 2.93%.

With `COc1ccc2nc(NC(=O)c3nc(S(=O)(=O)Cc4cccc(C)c4)ncc3Cl)sc2c1`, the max response was 58.8%. Same read-out and setting: next, `Cc1cc(/C=C2\C(=O)NC(=O)N(c3ccc(Br)cc3)C2=O)c(C)n1C`: 8.75%. As for `COc1cccc(C2=CC(c3cc(Br)ccc3F)n3nnnc3N2)c1` (configuration not stated), the Potency is 1.84 µM (active). As to `CCN(CC)c1ccc(N=Cc2c(O)n(CCC3=CCCCC3)c(=O)[nH]c2=O)cc1`, the Potency is 23.1 µM (active). The same measure, in the same setting: the same measure for `O=C1NC(=O)N(c2ccc3c(c2)OCO3)C(=O)/C1=C\c1ccc(N2CCCCC2)o1`: 20.6 µM (active); for `CCN(CC)c1ccc2c(cc1=O)[C@@H](NC)CCc1cc(OC)c(OC)c(OC)c1-2`: 2.5 µM (active); for `CC(C)c1ccc(N2C(=O)NC(=O)/C(=C\C=C\c3ccco3)C2=O)cc1`: 14 µM (active).

In the case of `CN1CCN(c2ccc(/C=C3\C(=O)NC(=S)N(c4cccc(Br)c4)C3=O)o2)CC1`, the Potency is 16.4 µM (active). Regarding `C=C1C(=O)OC2C1CCC(C)C1(O)C=CC(=O)C21C` (configuration not stated), the Potency is 8.86 µM (active). On to `Cc1cc(N(CCCl)CCCl)ccc1C=Cc1ccncn1`, for which the Potency was 20.6 µM (active). Take `O=C(Cc1ccccc1)c1ccccn1`: the Potency is 12.5 µM (active). For the compound `ClCCN(CCCl)c1ccc(C=Cc2ccncn2)cc1`, the max response is -8.89%. For the compound `Cc1nn(Cc2ccccc2)c(C)c1C(=O)OCC(=O)Nc1ccccc1SCC#N`, the Potency is 15.8 µM (active). For the compound `CCCCn1c(O)c(C(=O)/C=C/c2c[nH]c3ccccc23)c(=O)[nH]c1=O`, the Potency is 4.44 µM (active). With `CCN1C(=O)/C(=C/c2ccc(N(CC)CC)cc2OC)C(=O)NC1=S`, the Potency is 18.4 µM (active). The same measure, in the same setting: next, `C=CCn1c(O)c(C(C)=Nc2ccc(N(CC)CC)cc2)c(=O)[nH]c1=O`: 9.94 µM (active).
